Assay results as given in ChEMBL document CHEMBL3433997, “St. Jude Leishmania screening dataset” (2016).

Target: Glucose transporter (Leishmania mexicana) (UniProt O61059)
Test: ST_JUDE_LEISH: Cytotoxicity at 2uM final concentration against transgenic Leishmania Mexicana promastigotes LmGT2 that are glucose transport deficient and complemented with the L. Mexicana glucose transporter 2. Activity is measured by DNA content using SYBR green in vitro
Format: functional

SMILES | inhibition [%]
COc1cc(-c2nc(-c3ccccc3)c(-c3ccccc3)[nH]2)cc(OC)c1O | -1.53
CNC(=O)c1cc(S(=O)(=O)N2CCN(c3ccccn3)CC2)c(C)s1 | 1.44
CN1CCN(S(=O)(=O)c2ccc3nccc(Nc4ccc(Oc5ccccc5)cc4)c3c2)CC1 | -1.4
COc1ccc(-c2cccc(NC(=O)c3cccc(Cl)c3)c2)cc1CNC(C)C | 1.24
CN1CCN(c2ccc3[nH]c(-c4ccc(Cc5cc(Cl)ccc5OCc5ccccc5)o4)nc3c2)CC1 | 2.2
CC(C)CC(NC(=O)c1cc2ccccc2s1)C(=O)N1CCCCCC1c1ccc(C(C)(C)C)cc1 (stereo not given) | -0.81
O=C(Nc1ccc(-c2nc3ccccc3[nH]2)cc1)C1CCN(Cc2ccccc2)CC1 | 12.6
CCc1cc(-c2onc(C(F)(F)F)c2-c2ccccc2)c(O)cc1OC | 7.43
Cc1ccc(CNc2ccc3ncc(-c4cccc(C(=O)NCCN(C)C)c4)n3n2)c(C)c1 | 4.49
CCc1cc2c(Sc3nc4ccccc4[nH]3)ncnc2s1 | -0.12
Cc1cc(=O)c(C2CCC(c3ccc(Cl)cc3)CC2)c(C)[nH]1 (stereo not given) | 2.37
CS(=O)(=O)c1cccc(-c2cnc3[nH]cc(-c4ccc(C(=O)O)cc4)c3c2)c1 | 1.75
O=C(/C=C/c1ccc(CNCCN2CCOCC2)cc1)NCCc1ccccc1 | 0.2
COc1ccc(NC(=O)/C=C/c2ccccc2Cl)cc1OCCN1CCC(NC2CC2)CC1 | 4.32
Nc1nccc(-c2ccc3c(-c4cccc(F)c4)cnc(N)c3c2)n1 | -0.84
CCN(CC)C(=O)C(=O)c1c[nH]c2ccc(Cl)cc12 | 0.85
CCC(CC)OC(=O)C(C)c1cccc(C(=O)c2ccccc2)c1 (stereo not given) | 1.64
CN1CCN(CC(O)CNC(=O)Nc2ccc(Cl)cc2)CC1 (stereo not given) | 2.94
COc1ccc(CN(C)CCCOc2ccc(NC(=O)c3cccc4c(=O)c5cccc(F)c5[nH]c34)cc2)cc1OC | 3.1
CCOC(=O)c1c(C)n(-c2ccc(Cl)cc2)c2ccc(OC(=O)C=Cc3ccccc3)cc12 | 5.18

SMILES | inhibition [%]
CC(C)c1cc(Oc2c(I)cc(CCNCc3ccccc3)cc2I)ccc1O | 0.47
COc1ccc2nccc([C@@H](O)CN3CCC(NCCOc4ccncc4)CC3)c2c1 | -0.87
O=c1c2ccccc2[nH]c2cc(Cl)ccc12 | 0.77
CN(C)CCN(Cc1ccccc1)c1ccc([N+](=O)[O-])cc1C(F)(F)F | 8.1
N=c1n(CCN2CCCC2)c2ccccc2n1CC(O)c1ccc(Cl)c(Cl)c1 (stereo not given) | 9.08
O=C1COC2(CN1C1CCN(Cc3ccc(O)c(Cl)c3)C1)c1ccccc1-c1ccccc12 (stereo not given) | 5.67
CC(C)CNCc1cccc(-c2ccccc2CNC2CCN(Cc3ccccc3)CC2)c1 | 7.56
Cc1[nH]c(C)c(-c2ccc(-c3ccccc3)nc2)c(=O)c1Br | 0.2
C(=Cc1ccccc1)C=NN=c1cc[nH]c2ccccc12 | -2.14
CC(=O)N/N=C/[C@H](CCc1ccccc1)NC(=O)[C@H](CC(C)C)NC(=O)c1cccc(OCCN2CCOCC2)c1 | 5.79
CC(=O)c1ccc(N2C(=O)C3C(Cc4ccc(OC(C)(C)C)cc4)NC4(C(=O)N(Cc5ccc(C(C)(C)C)cc5)c5ccccc54)C3C2=O)cc1 (stereo not given) | 2.13
CN1CCC(NCc2cccc(-c3ccc(S(=O)(=O)NCCc4ccccn4)cc3)c2)CC1 | -2.17
O=C(c1cc(OC(F)(F)F)ccc1O)N1CCN(c2ccccc2)CC1 | 7.06
CC(=O)Nc1ccc(CN2CCC(NC(=O)c3ccc(-c4cccc(OC(C)C)c4)s3)CC2)cc1 | 7.43
O=C(Cn1c(SCc2cccc(F)c2F)cc(=O)c2ccccc21)N(CCN1CCCCC1)Cc1ccc(-c2ccc(C(F)(F)F)cc2)cc1 | -1.85
COc1cc2nc(NCC3CCN(c4nc(N)c5cc(OC)c(OC)cc5n4)CC3)nc(N)c2cc1OC | 3.28
CS(=O)(=O)NCCCNCc1cccc(-c2ccc(-c3nc4cc(C(F)(F)F)ccc4[nH]3)cc2)c1 | 0.95
COc1ccc(NC(=O)/C=C/c2ccccc2Cl)cc1OCCN1CCC(NCc2ccccc2)CC1 | 0.75
CC(NC(=O)c1ccc(O)c(-c2ccc(Cl)c(Cl)c2)c1)C(=O)NCCN1CCCCC1 (stereo not given) | 0.47
Cc1nn(-c2ccnc3cc(Cl)ccc23)c(C)c1C(=O)NCc1cc(Cl)cc(Cl)c1 | 1.27
